Hit rate of the full screen: of about 340,000 compounds, about 800 (0.24%) were called active. Shown is part of a subset that was picked to be rich in actives. Values without a mark were called inactive.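 The calls were made as follows: active = activation above the mean over all tested compounds plus 3 SD (cut at about 30% in these data); inactive = the rest.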
Biological target: Troponin I, cardiac muscle (Homo sapiens) + Troponin T, cardiac muscle (Homo sapiens) + Troponin C, slow skeletal and cardiac muscles (Homo sapiens) (UniProt P19429+P45379+P63316)
Test: cardiac RTF calcium sensitivity activators, primary screen, biochemical, IANBD-TnC fluorescence, EC20 calcium (AID 493008);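 also: rise in fluorescence read as greater calcium sensitivity of cardiac thin filaments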
Details: IANBD-labeled TnC RTF fluorescence at EC20 calcium; at 7.2 µM; stronger effect = higher value; 0% EC20 calcium, 100% full calcium

SMILES | activation
O=C(N1CCOCC1)N1CCOCC1 | 0.83%
CNc1nc2c(C)cccn2c(=O)c1C=Nc1ccc(OC)cc1 | -1.57%
CCOc1cc(/C=C(\C#N)c2nc(-c3cccs3)c(NC(C)=O)s2)ccc1O | 53.3% (active)
O=C(COC(=O)c1ccc(S(=O)(=O)Nc2ccccc2)cc1)NCC1CCCO1 (configuration not stated) | -3.25%
NC(=O)c1ccc(NC(=O)COC(=O)c2c3c(nc4ccccc24)/C(=C\c2ccc4c(c2)OCO4)CCC3)cc1 | 514% (active)
O=C(CCS(=O)(=O)Cc1ccccc1F)NCCCN1CCCCC1 | 5.59%
C[n+]1ccc(/C=C/c2c[nH]c3ccccc23)cc1 | 154% (active)
CCOC(=O)/C(C#N)=C/c1ccc(OCC(=O)Nc2ccccc2)c(OC)c1 | 6.94%
CC1=C(C(=O)OCc2ccccc2)C(c2ccco2)n2ncnc2N1 (configuration not stated) | 8.65%
Oc1ccc2ccc3cccc[n+]3c2c1 | 720% (active)
CCCCCNC(=O)C1c2ccccc2Oc2ccccc21 | 4.69%
COc1ccc(-c2onc3ccc(C(C)=O)cc23)cc1 | 42.2% (active)
Cc1ccc(S(=O)(=O)n2cccc2CO)cc1 | 3.89%
COc1ccc(CNC(=O)COC(=O)C2=Cc3ccccc3OC2)cc1 | -9.53%
COC(=O)Cc1c(-c2[nH]c3ccccc3c2CC(=O)OC)[nH]c2ccccc12 | 0.63%
Cc1cccc(NC(=O)CSc2nc3c(c(=O)[nH]2)CCC3)c1C | 5.1%
COc1ccccc1-n1nnnc1S(=O)(=O)Cc1ccc(Cl)cc1 | -4.59%
CC(C)OC(=O)C(C#N)c1nc2ccccc2nc1N1CCN(Cc2ccccc2)CC1 (configuration not stated) | -2.43%
CCN1/C(=C\c2ccc3ccccc3[n+]2CC)Sc2cc(C)ccc21 | 38.1% (active)
COc1ccc(C(=O)COC(=O)C(O)c2ccccc2)c(OC)c1 (configuration not stated) | 3.19%
COc1ccc(-c2cc(C(=O)N3CCN(c4ccc(F)cc4)CC3)no2)cc1 | -6.29%
O=C(Nc1cccc(F)c1)c1coc(=O)c(Br)c1 | 2.96%
CC1CCCCC12NC(=O)N(CC(=O)OCc1c(F)cccc1Cl)C2=O (configuration not stated) | -6.16%

SMILES | activation
N#C/C(=C/c1ccc(N2CCCCC2)o1)C(=O)NCCc1c[nH]c2ccccc12 | 98.5% (active)
C=CC[C@H](CC(=O)NCCO)C(=O)N[C@@H](COC(=O)[C@@H](CC=C)Cc1ccc(F)cc1)Cc1c[nH]c2ccccc12 | 2.33%
COc1ccc(N2CCN(S(=O)(=O)c3ccc4c(c3)NC(=O)C(C)C(=O)N4)CC2)cc1 (configuration not stated) | -1.46%
CN(CCc1ccccc1)C(=O)c1cccc(NC(=O)Cc2cccc(NC(=O)C3CCCN(C(=O)CCc4ccccc4)C3)c2)c1 (configuration not stated) | -0.28%
Cc1ncoc1C(=O)NCCC(c1ccccc1)c1ccccc1 | 1.32%
Cc1cc(C)c(/C=C2\C(=O)Nc3ccccc32)[nH]1 | 149% (active)
CCOC(=O)c1c(NC(=O)C2CC=CCC2C(=O)O)sc(C)c1CC (configuration not stated) | 1.94%
COc1ccc(C(CNCC(=O)Nc2ccccc2F)N(C)C)cc1 (configuration not stated) | -1.39%
CCn1cc(C(=O)N[C@@H](C)C(=O)NCCO)c(=O)c2cc3c(cc21)OCO3 | 0.57%
O=C(c1c(Cl)nc2sccn12)N1CCCc2ccccc21 | -2.79%
COc1ccc([N+](=O)[O-])cc1NC(=O)CC1SC(=Nc2cccc(C)c2C)N(/N=C(\C)c2ccc(C)cc2)C1=O (configuration not stated) | -1.84%
O=C(NC(Cc1c[nH]c2ccccc12)C(=O)N/N=C/c1ccc(Br)cc1)c1cccs1 (configuration not stated) | -5.25%
O=C(N[C@H]1C/C=C\C(c2cccc(F)c2)N(Cc2ccccc2)C(=O)C1)OCC1c2ccccc2-c2ccccc21 (some centres not stated) | -0.43%
CCCNC(=O)C(=O)Nc1cc2c3c(c1)CCC(=O)N3CCC2 | -3.33%
COCCCNC(=O)CNC(=S)N(Cc1cc(OC)c(OC)c(OC)c1)C1CCCC1 | -8.44%
O=C(CC12CC3CC(CC(C3)C1)C2)Nc1ccc2c(c1)COC2=O | -1.12%
O=C(NC(=S)N1CCc2ccccc21)c1ccco1 | -3.2%
CC(C)NC(=O)N1CCN(c2ccncc2S(=O)(=O)N2CCCCC2)CC1 | 1.09%
O=C(CSc1ncccn1)N1CCCC1 | 4.22%
COc1ccccc1N(CC(=O)Nc1ccc(C)cc1Cl)S(=O)(=O)c1cccs1 | -7.85%
CN(C)c1ccc(C=C2C(=O)OC3(CCCC3)OC2=O)cc1 | -3.77%
CCCCNC(=O)C(C)N(CCN(C)C)C(=O)CCCCCN1C(=O)NC(c2ccc(Cl)cc2)C(C(=O)OCc2ccccc2)=C1C (configuration not stated) | -4%
CCCCC(CC)CNCc1cccn1CCN1CCOCC1 (configuration not stated) | -0.42%

SMILES | activation
Cc1ccccc1OCCC(=O)OCC(=O)NC(C)c1ccccc1 (configuration not stated) | 1.21%
CCOc1cc(-c2cc(-c3ccc(NC(C)=O)cc3)nc(N)c2C#N)ccc1O | -2.6%
CCN(CC)c1ccc(C(=O)Nn2c(C)nc3ccccc3c2=O)cc1 | 8.65%
CCOC(=O)CC(NC(=O)C1c2ccccc2Oc2ccccc21)c1ccc(C)cc1 (configuration not stated) | 4.5%
Cc1ccc2nc(SCC(=O)N3CCN(c4ccccc4)CC3)nc(=O)n2c1 | -2.94%
COc1ccc(OC)c(CCNC(=O)c2nn(C)c3c2CS(=O)(=O)c2ccccc2-3)c1 | -2.91%
O=S(=O)(Nc1cccc(Oc2ccc(Cl)cc2)n1)c1ccc(F)cc1 | -5.16%
CCN(CC)CCCC(C)n1c2nc(=O)[nH]c(=O)c-2nc2cc(Cl)ccc21 (configuration not stated) | 1960% (active)
O=C(CCC(=O)N1CCCC1)Nc1ccc([N+](=O)[O-])cc1 | -1.36%
O=C1c2cccc3c([N+](=O)[O-])ccc(c23)C(=O)N1CC1CCCO1 (configuration not stated) | 9.63%
CC(C)CC(CCc1ccccc1)OS(N)(=O)=O (configuration not stated) | -4.63%
C=CCOc1ccc(/C=C2\SC(=S)N(CCC(=O)O)C2=O)cc1 | 1.79%
Nc1ncnc2c1ncn2[C@@H]1O[C@H](CNS(=O)(=O)c2ccc(-c3ccno3)s2)[C@@H](O)[C@H]1O | -2.32%
Cc1ccc(-c2nn(-c3ccccc3)cc2/C=C2\SC(=S)N(CCCCCC(=O)O)C2=O)o1 | 48.1% (active)
O=C(N/N=C/C=C/c1ccco1)c1cccs1 | 1.5%
Cc1ccc(/C=C2/SC(=S)N(CCC(=O)NCCCN3CCOCC3)C2=O)cc1 | 2.69%
COc1ccc(OC)c(S(=O)(=O)Nc2cccc(-c3ccc4nncn4n3)c2)c1 | -5.2%
COc1cc(C(=O)N2C(=O)c3cccc(N)c3C2=O)cc(OC)c1OC | -5.72%
OC1CN=C2Sc3ccccc3N2C1 (configuration not stated) | -0.74%
CCCC1OC23CCCCC2C(C#N)(C#N)C1(C#N)C(=N)O3 (configuration not stated) | 35% (active)
COc1ccc(NC(C(=O)Nc2cccc(C(C)=O)c2)c2ccccc2)cc1 (configuration not stated) | 2.77%
CN(O)C(=S)c1ccccc1 | -1.46%
Cc1nn(-c2ncccn2)c2c1C(=O)CC(C)(C)C2Br (configuration not stated) | 1.48%

SMILES | activation
CC1CCCN(CCCNC(=O)CN2C(=O)COc3ccc(S(=O)(=O)N4CCOCC4)cc32)C1 (configuration not stated) | -3.28%
COc1ccc(CNCCCNCc2ccc(OC)c(OC)c2)cc1OC | 0.94%
O=C(NC1CCCC1)C(c1ccco1)N(C(=O)c1csnn1)c1ccccc1 (configuration not stated) | -5.15%
C=CCC[C@@H](Cc1ccc(F)cc1)C(=O)OC[C@H](Cc1c[nH]c2ccccc12)NC(=O)[C@@H](CC=C)CC(=O)N(CCO)Cc1ccccc1 | -0.54%
CC1CCN(c2c(NCc3ccc(C(=O)NCc4ccccc4)cc3)c(=O)c2=O)CC1 | 13.9%
O=c1ccc(S(=O)(=O)N2CCCC2)cn1Cc1nc(-c2ccccc2)no1 | -2.09%
O=C(CCN1C(=O)[C@@H]2Cc3ccccc3CN2C1=O)NCCc1ccccc1 | -2.53%
C[C@H](NC(=O)c1ccccc1Cl)C(=O)OCCOc1cccc(Cl)c1 | 1.17%
Cc1cccc2cc3c(N)c(C(=O)N4CCCc5ccccc54)sc3nc12 | 44.8% (active)
CCOc1nc(OCC)nc(-n2cc(-c3ccccc3)nn2)n1 | -0.01%
Cc1cccc(C)c1NC(=O)CCCSc1nnc(-c2ccco2)n1-c1ccccc1 | -3.75%
CC1CCCN(CC(O)COc2ccc3c(c2)OCO3)C1 (configuration not stated) | -0.7%
Cc1ccc2oc(=O)ccc2c1 | -3.77%
CN(C)S(=O)(=O)c1cc(NC(=O)CN2C(=O)NC3(CCCc4ccccc43)C2=O)ccc1Cl (configuration not stated) | 5.19%
COc1ccc(C23NCCN2C(=O)c2ccccc23)cc1 (configuration not stated) | -1.61%
COC(=O)C[n+]1cccc2ccccc21 | 58.3% (active)
CCOC(=O)C1=C(C)NC2=C(C(=O)CC(C)(C)C2)C1c1ccsc1 (configuration not stated) | 8.26%
Cc1ccccc1NC(=O)c1ccc(COc2ccc3c(C)cc(=O)oc3c2)cc1 | 1.18%
COCCCNC(=O)C1CCN(c2ccc(N3CCOCC3)nn2)CC1 | 1.09%
Cc1ccc(CNC(=O)c2ccc3c(c2)S(=O)(=O)c2ccccc2C3=O)cc1 | -0.11%
Oc1[nH]c2ccccc2c1N=Nc1c(F)c(F)c(F)c(F)c1F | 3.02%
CCOC(=O)c1ccccc1OC(=O)Oc1ccccc1C(=O)OCC | 0.28%
Cc1ccsc1-c1cc(C(=O)O)c2c(ccc3ccccc32)n1 | 2.92%

Source: PubChem BioAssay AID493008 (The Scripps Research Institute Molecular Screening Center, 2010)
